Measurements as given in PubChem BioAssay AID686979 (National Center for Advancing Translational Sciences (NCATS), 2013).
Hit rate of the full screen: of about 420,000 compounds, about 50,000 (12%) were called active. Not shown: some 26% with an inconclusive outcome. For the sample, actives were picked, then their nearest neighbours and some compounds at random. Values without a mark were called inactive. Calls follow the shape of the dose curve; as a rule, active = well fitted inhibition curve with a large enough effect; inconclusive = small, poorly fitted or top-dose-only effect; inactive = flat fitted curve, though single readings scatter.

Assay: qHTS for Inhibitors of human tyrosyl-DNA phosphodiesterase 1 (TDP1): qHTS in cells in presence of CPT; also: nearly all actives have a fitted effect of over 55% in size
Conditions: chicken DT40 Tdp1-/-;hTDP1 cells + 20 nM CPT, ATP luminescence, 48 h; series mostly up to 46.2 µM; activity change, negative = growth inhibition: at the top concentration
Method in brief: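 Chicken DT40 Tdp1-/- cells complemented with human TDP1, 400 cells/well, exposed to compounds plus 20 nM camptothecin for at least 48 h at 37 C; viability read as ATP content by CellTiter-Glo luminescence.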
% is scaled to controls: 0 for no effect and ±100 for the full control effect; potency is read from the fitted curve at half-maximal effect.

SMILES	activity change, negative = growth inhibition	Potency
COc1ccc(N2CCN(C(=O)CN3C(=O)COc4ccccc43)CC2)cc1	0.58%	
C#CCOCCOCCOCCNc1nc(N2CCN(C(=O)[C@H](CCC(=O)O)n3cc(CN)nn3)CC2)nc(N2CCN(C(=O)[C@H](CCC(=O)O)n3cc(CN)nn3)CC2)n1	33%	
O=C(NCC1CCCO1)c1cc2c([nH]c3ccccc32)c(-c2ccc(F)cc2)n1 (configuration not stated)		2.06 µM (active)
CCN(CC)S(=O)(=O)c1ccc(NC(=O)c2cnc(C)cn2)cc1	-2.9%	
Nc1c(-c2ccccc2)nnn1Cc1ccccc1	-18.3%	
Cn1c(C(=O)NCCc2ccsc2)cc2c(=O)n(C)c3ccccc3c21		18.4 µM (active)
CC[C@@]12C(=O)N(c3ccccc3)C(=O)N1[C@H](c1ccc(Br)cc1)[C@@H]1C(=O)N(C(C)(C)C)C(=O)[C@@H]12		16.4 µM (active)
CC(=O)Nc1ccccc1-c1nc(CNC(=O)c2ccc(Cl)cc2)c(C)o1	-121%	
CCOc1ccc(NC(=O)c2ccc(NC(=O)COC(=O)c3ccc(NC(=O)CC#N)cc3)cc2)cc1	-19.3%	
CN(C)CCCNC(=O)c1cc(C(=O)Cc2ccc(Cl)cc2)c[nH]1	-24%	
C=CC[C@H](CC(=O)NCCO)C(=O)N[C@@H](COC(=O)[C@@H](CC=C)Cc1ccc(F)cc1)Cc1c[nH]c2ccccc12		29.1 µM (active)
CC1=C(C(N)=O)C(c2ccc(Br)cc2)n2ncnc2N1 (configuration not stated)	35.2%	
CC1CCCN(C(=O)Cn2c(=O)oc3cc(S(=O)(=O)N4CCCCC4C)ccc32)C1 (configuration not stated)	-5.01%	
O=C(C1CC1)N1N=C2CCCCC2C1(O)C(F)(F)F (configuration not stated)	1.99%	
Clc1ccc(C2CC(c3cccs3)n3ncnc3N2)cc1Cl (configuration not stated)	-15.9%	
O=C(CSc1ccccc1F)NC1CCS(=O)(=O)C1 (configuration not stated)	-0.0027%	
Cc1cc2c(cc1S(=O)(=O)CCC(=O)NCc1ccccc1)OCC(=O)N2	5.34%	
CCOC(=O)CCNC(=O)N1CCCC(C(=O)c2ccccc2SC)C1 (configuration not stated)	1.59%	
Cc1c(NC(=O)C(C)Oc2cccc(Cl)c2)c(=O)n(-c2ccccc2)n1C (configuration not stated)	-19.3%	
Cc1ccc(S(=O)(=O)NCC(=O)N(CC(=O)NC(C)(C)C)Cc2cccs2)cc1	-4.73%	
C=CCN(CC=C)S(=O)(=O)c1ccc(C(=O)Nc2sc3c(c2C(N)=O)CCCCC3)cc1		13 µM (active)
Cc1cccc(N(C)C(=O)c2cc3c(=O)[nH]c4ccc(C)cc4c3s2)c1		2.06 µM (active)
Cc1ccc(NC(=O)Nc2cccc(C(F)(F)F)c2)nc1	8.78%	
C=CCC1=C/C(=C\c2c(N)n3nc(CC(=O)N4CCOCC4)sc3nc2=O)C=C(OC)C1=O	-14.2%	
CCOc1ccc(-n2cnc3c(=O)[nH]c(N)nc32)cc1	2.7%	
CCOc1ccccc1NC(=O)C1CCCN(C(=O)Nc2ccccc2)C1 (configuration not stated)	-4%	

SMILES	activity change, negative = growth inhibition	Potency
CN(C)CCCN(C(=O)c1ccc(S(=O)(=O)N2CCCCCC2)cc1)c1nc2ccc(Br)cc2s1		11.6 µM (active)
S=C(NC1CCCCC1)NN1CCOCC1	-5.84%	
O=C(NN=Cc1ccccc1)c1ccccc1	-5.88%	
Cc1ccc(SCC2=NNC(=O)C2)cc1	-7.49%	
Cc1c(NC(=O)Nc2ccc(F)c(Cl)c2)c(=O)n(-c2ccccc2)n1C	-2.31%	
NC(=O)c1ccc(NC(=O)COC(=O)c2c3c(nc4ccccc24)/C(=C\c2ccc4c(c2)OCO4)CCC3)cc1		11.6 µM (active)
Cc1ccc(-c2nc3c(cnn3-c3ccccc3)c(=O)o2)cc1	-22.2%	
COc1ccc(CNC(=O)CN(Cc2ccccc2Cl)C(=O)c2csnn2)cc1	12.5%	
CCCCN(C(=O)C(CCSC)N1C(=O)c2ccccc2C1=O)c1c(N)n(CCC)c(=O)[nH]c1=O (configuration not stated)	13.1%	
O=c1[nH]c(CSc2ncc(-c3ccc(F)cc3)n2Cc2ccco2)nc2ccccc12		18.4 µM (active)
NC(=O)COC(=O)c1ccc2c(c1)C(=O)N(Cc1ccco1)C2=O	-16.2%	
NC(=O)NCCCC(=O)O	0.521%	
COc1ccc(-c2cnc(SCCNC(=O)c3ccc4c(c3)OCO4)[nH]2)cc1	-10.2%	
COC(=O)C(C)n1cnc2c(nnn2-c2cccc(Cl)c2)c1=O (configuration not stated)	-12.8%	
CC(C)(CNC(=O)CNC(=O)C1CCCCC1)N1CCOCC1	13%	
CNC(=O)C1CC(=O)N(c2ccc(OCC(=O)Nc3ccccc3C)cc2)C1 (configuration not stated)	6.86%	
CCOC(=O)c1c(C)n(C)c2ccc(OC)c(NC(=O)CN3CCC4(CC3)OCCO4)c12	-14.4%	
CCOC(=O)N1CCN(C(=O)C(=O)Nc2sc3c(c2C#N)CC(C)(C)OC3)CC1	-9.35%	
Cc1ccc(NC(=O)Cc2nnc(SCC(=O)Nc3nncs3)n2C)cc1	0.361%	
CSc1nccc(NC(=O)c2ccc(C(C)(C)C)cc2)n1		9.2 µM (active)
COCCNC(=O)c1onc(CSc2cccc(C)c2)c1C(=O)O	-1.59%	
NC(=O)c1ncc(C(F)(F)F)cc1Oc1ccc(F)cc1	0.776%	
Cc1ccc(C(=O)N2CCN(C(=O)N3CCOCC3)CC2)cc1	-0.646%	
O=C(OCc1ccc([N+](=O)[O-])cc1)C1CC(=O)N(Cc2ccccc2Cl)C1 (configuration not stated)	-4.97%	
Cc1nc(NC(=O)c2ccc3c(c2)OCCO3)ccc1Br	-15.7%	
CC1(c2nnc(-c3ccncc3)o2)CC(c2cccnc2)=NO1 (configuration not stated)	1.74%	
